Assay [1] relates to Plasmodium falciparum Sir2 (PF13_0152, Sir2A). Briefly: Plasmodium falciparum Sir2A binding compounds – biochemical, small-molecule microarray, 635 nm fluorescence, primary screen (AID 1098).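 Further: score merges spot fluorescence intensity with its signal-to-noise ratio.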 Particulars: fluorescence 635 nm, higher = more signal.
Assay [2] can be described thus: probe aDKK1 binding to arrayed compounds – biochemical, biotinylated probe, 635/667 nm fluorescence, primary screen (AID 1099).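 Further: score merges 667nm spot fluorescence with signal to noise across triplicate slides; reference of the scale not given here.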 Particulars: small-molecule microarray, higher = more signal.
Assay [3] can be described thus: probe aCHRDL2 binding to arrayed compounds – biochemical, biotinylated probe, 635/667 nm fluorescence, primary screen (AID 1100). The following applies: small-molecule microarray, higher = more signal.
The nature of assay [4]: change in splice reporter luminescence, either direction, cell-based, HEK293, spliceosome inhibition project, primary screen (AID 1101).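 Further: HEK293 cells carrying a splicing-competent luciferase reporter gene; test concentration not given here.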 Particulars: HEK293 splicing luciferase reporter, 24 h, higher = more signal, called active from +8 up or from −8 down. For orientation: A reporter such as luciferase makes a cellular process visible.
Assay [5] has as its target Fibroblast growth factor 10 (Homo sapiens) (UniProt O15520). Briefly: compounds binding fibroblast growth factor 10 – biochemical, small-molecule microarray, 635 nm fluorescence, primary screen (AID 1102). Particulars: FGF10 binding, fluorescence 635 nm, higher = more signal.
In assay [6] the test system is glycogen synthase kinase-3 (GSK3A per assay name; protocol says GSK3B). Description: compounds binding glycogen synthase kinase-3 – biochemical, small-molecule microarray, 635 nm fluorescence, GSK3A, primary screen (AID 1103). Further: the record names both GSK3A and GSK3B. The following applies: fluorescence 635 nm, higher = more signal.
Assay [7] concerns the target Epidermal growth factor receptor (Homo sapiens) (UniProt P00533). Description: compounds binding epidermal growth factor receptor – biochemical, small-molecule microarray, 635 nm fluorescence, primary screen (AID 1104).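 Further: score merges 667 nm emission intensity with spot signal to noise over triplicate slides.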 Particulars: EGFR binding, higher = more signal.
For assay [8], the target named is Follistatin-related protein 3 (Homo sapiens) (UniProt O95633). Description: compounds binding follistatin-related protein 3 – biochemical, small-molecule microarray, 635 nm fluorescence, primary screen (AID 1105).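 Further: score merges emission near 667 nm and signal to noise per printed spot across three slides.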 Particulars: FSTL3 binding, higher = more signal.
Sequence of Follistatin-related protein 3 (Homo sapiens) (O95633 whole entry, looked up): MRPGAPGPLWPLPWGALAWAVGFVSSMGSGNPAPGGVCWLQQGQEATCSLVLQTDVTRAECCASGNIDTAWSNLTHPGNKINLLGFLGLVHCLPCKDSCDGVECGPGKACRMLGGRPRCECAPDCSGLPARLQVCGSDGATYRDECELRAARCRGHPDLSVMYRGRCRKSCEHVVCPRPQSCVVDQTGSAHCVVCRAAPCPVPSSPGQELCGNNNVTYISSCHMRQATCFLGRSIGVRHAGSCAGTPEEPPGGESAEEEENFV
Assay [9] concerns the target Dickkopf-related protein 1 (Homo sapiens) (UniProt O94907). Description: small molecules binding DKK1 protein – biochemical, small-molecule microarray, 635 nm fluorescence scan, primary screen (AID 1106).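 Further: score merges emission near 667 nm with signal to noise over three replicate slides.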 The following applies: higher = more signal.
Assay [10] deals with Inhibin beta A chain (activin A). Description: small molecules binding activin A – biochemical, small-molecule microarray, 635 nm fluorescence scan, primary screen (AID 1107).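 Further: mouse activin A protein probed at 4.33 µg/mL on printed slides; score merges bound-protein fluorescence near 667 nm with spot signal-to-noise.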 Particulars: INHBA, higher = more signal.

Each structure is given as a SMILES string. Calls of active or inactive are those of the source.

Sequence of Dickkopf-related protein 1 (Homo sapiens) (O94907 whole entry, looked up): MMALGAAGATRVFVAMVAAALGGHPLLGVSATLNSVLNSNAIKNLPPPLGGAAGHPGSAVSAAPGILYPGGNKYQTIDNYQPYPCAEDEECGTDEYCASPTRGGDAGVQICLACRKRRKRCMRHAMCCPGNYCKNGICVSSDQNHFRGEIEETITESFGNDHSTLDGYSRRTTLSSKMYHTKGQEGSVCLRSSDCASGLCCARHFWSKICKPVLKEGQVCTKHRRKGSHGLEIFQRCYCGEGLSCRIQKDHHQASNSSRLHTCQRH
Sequence of Fibroblast growth factor 10 (Homo sapiens) (O15520 whole entry, looked up): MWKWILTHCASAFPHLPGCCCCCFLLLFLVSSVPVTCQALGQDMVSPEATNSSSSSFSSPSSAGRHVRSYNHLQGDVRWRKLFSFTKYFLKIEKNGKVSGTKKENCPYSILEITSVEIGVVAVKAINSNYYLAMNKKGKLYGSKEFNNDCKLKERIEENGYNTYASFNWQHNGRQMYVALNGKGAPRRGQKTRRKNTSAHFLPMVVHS
Sequence of Epidermal growth factor receptor (Homo sapiens) (P00533 whole entry, looked up): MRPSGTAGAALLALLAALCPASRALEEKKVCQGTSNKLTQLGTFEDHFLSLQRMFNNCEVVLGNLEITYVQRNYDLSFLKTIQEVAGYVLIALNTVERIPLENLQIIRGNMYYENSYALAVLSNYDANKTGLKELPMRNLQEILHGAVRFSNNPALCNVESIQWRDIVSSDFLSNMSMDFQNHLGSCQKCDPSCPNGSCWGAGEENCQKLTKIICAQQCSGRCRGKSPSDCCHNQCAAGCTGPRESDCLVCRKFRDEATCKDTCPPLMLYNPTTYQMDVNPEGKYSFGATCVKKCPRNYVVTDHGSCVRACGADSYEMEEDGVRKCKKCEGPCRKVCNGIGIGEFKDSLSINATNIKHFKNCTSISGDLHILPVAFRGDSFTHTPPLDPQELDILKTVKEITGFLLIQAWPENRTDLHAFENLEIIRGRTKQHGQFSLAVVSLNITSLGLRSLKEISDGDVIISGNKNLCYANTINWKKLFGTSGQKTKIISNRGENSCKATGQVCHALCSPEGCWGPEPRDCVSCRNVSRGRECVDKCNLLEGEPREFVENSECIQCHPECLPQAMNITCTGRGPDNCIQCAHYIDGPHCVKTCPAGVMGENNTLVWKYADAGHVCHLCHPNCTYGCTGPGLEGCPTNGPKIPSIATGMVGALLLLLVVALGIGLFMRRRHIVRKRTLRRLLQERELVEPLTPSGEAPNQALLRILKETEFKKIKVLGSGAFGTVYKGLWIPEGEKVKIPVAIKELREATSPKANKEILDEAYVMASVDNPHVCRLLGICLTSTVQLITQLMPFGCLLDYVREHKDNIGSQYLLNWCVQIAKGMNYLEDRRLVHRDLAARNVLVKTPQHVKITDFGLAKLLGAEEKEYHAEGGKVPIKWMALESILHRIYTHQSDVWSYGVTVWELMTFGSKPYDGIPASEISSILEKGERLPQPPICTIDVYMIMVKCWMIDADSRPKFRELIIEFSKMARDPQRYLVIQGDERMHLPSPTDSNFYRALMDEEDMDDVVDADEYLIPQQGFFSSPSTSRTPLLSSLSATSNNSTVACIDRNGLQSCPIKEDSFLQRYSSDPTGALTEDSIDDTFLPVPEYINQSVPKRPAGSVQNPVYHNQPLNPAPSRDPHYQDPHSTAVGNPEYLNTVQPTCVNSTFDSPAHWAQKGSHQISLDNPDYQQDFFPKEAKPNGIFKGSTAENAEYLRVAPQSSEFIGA

For the molecule `NCCCCCCNC(=O)[C@@H]1C[C@@H]2C(=O)N[C@@H](CCCCN)C(=O)N2[C@@H]1c1cccc(OCCO)c1`, the composite z-score in [1] came out at 1.85; in [2] it was 0.772; in assay [3], 1.14; in assay [5] it was 0.243; in [6], 0.543; in assay [7] it was 0.412. Also, the composite z-score in assay [8] amounted to 0.171; in assay [9], 1.64; in assay [10] it was 0.702. The z-score in [4] was -0.615 (inactive).
For `C#CCN([C@@H](Cc1ccc(O)cc1)C(=O)OC)[C@@H](/C=C/C1CC1)[C@H](O)Cc1ccccc1`, the composite z-score in assay [1] is -0.189; in assay [2] it was -0.236; in [3] it was -0.26; in assay [5] it was -0.251; in [6], -0.689; in assay [7], -0.0832. The composite z-score in assay [8] stood at 0.122; in assay [9], 0.103; in [10] it was 0.644. Also, the z-score in assay [4] was 0.25 (inactive).
Regarding `CCCCC(=C=CC[C@@H](O)c1ccccc1OCCO)C[C@@H](O)COCc1ccccc1`, the composite z-score is 1.15 in assay [1]; -0.126 in [2]; 0.142 in assay [3]; 0.114 in assay [5]; -0.158 in [6]; -1.14 in assay [7]. For the same molecule, the composite z-score in assay [8] was -0.126; in assay [9] it was -0.498; in assay [10] it was 0.596. Further, the z-score in assay [4] was -0.705 (inactive).
For the molecule `COC(=O)[C@@]1(Cc2ccc(OC)cc2)[C@H]2c3cc(C(=O)N(C)C)n(Cc4ccc(Cl)c(C(F)(F)F)c4)c3C[C@H]2CN1C(=O)c1ccccc1`, the composite z-score in assay [1] was 0.546; in assay [2], 1.45; in assay [3] it was 1.49; in [5], 0.523; in assay [6], 0.363; in assay [7], -0.242. The values for the composite z-score in assay [8], in [9] and in [10] were 0.83, -1.12 and 0.986, respectively. Further, the z-score in assay [4] is 0.524 (inactive).
As for `O=C1OCC=C[C@H]2OC34C=CCN(Cc5ccccc5)C(=O)[C@H]3N(CCCCCCO)C(=O)[C@@H]4[C@@H]12` (stereo not given in full), the composite z-score was 1.82 in assay [1]; -0.305 in [2]; 0.777 in assay [3]; -0.735 in assay [5]; -0.868 in assay [6]; -0.825 in assay [7]. In addition, the composite z-score in [8] is -0.608; in [9] it was -1.03; in assay [10], 0.652. For the same molecule, the z-score in [4] was 0.148 (inactive).
Regarding `CCCNC(=O)[C@@]1(c2ccc([N+](=O)[O-])cc2)CC(=O)N(C2CCCCC2)[C@@H]1c1ccc(CO)cc1`, the composite z-score in [1] was 0.472; in [2], 0.175; in [3], 0.39; in assay [5] it was 0.946; in assay [6], 1.22; in assay [7], 0.237. The composite z-score was 0.869 in assay [8], 0.301 in [9] and 0.254 in assay [10]. Further, the z-score in [4] is -0.867 (inactive).
`COc1ccc([Si](C)(C)[C@@H]2[C@@H](CCn3cc([C@H](O)c4ccccc4)nn3)O[C@]3(C(=O)N(Cc4ccc(N5CCC5=O)cc4)c4ccccc43)[C@H]2C)cc1`: the composite z-score is 0.453 in assay [1]; -0.213 in assay [2]; -0.0321 in assay [3]; 0.137 in [5]; -0.364 in assay [6]; -0.167 in assay [7]. Further, the figures for the composite z-score in assay [8], in [9] and in assay [10] were -0.0461, 0.135 and 0.632, respectively. For the same molecule, the z-score in assay [4] was -0.619 (inactive).
Regarding `C=CCOC(=O)[C@H]1[C@@H]2C(=O)O[C@@H](c3ccccc3)[C@@H](c3ccccc3)N2[C@@H](c2ccc(OCCOC(=O)[C@H]3C[C@H]4C(=O)N[C@@H](CCCCNC(C)=O)C(=O)N4[C@H]3c3ccc(O)cc3)cc2)[C@]12C(=O)Nc1ccccc12`, the composite z-score in assay [1] stood at 0.611; in assay [2], 0.258; in assay [3], 0.493; in [5], 0.776; in assay [6] it was 1.28; in assay [7], 0.915. The composite z-score in assay [8] stood at 0.932; in [9] it was 1.31; in assay [10], 0.351. Also, the z-score in assay [4] was -1.18 (inactive).
Turning to `O=c1n(-c2ccccc2)c(=O)n2n1CC(COc1ccccc1)=C([C@H](O)CCc1ccccc1)[C@@H]2CO`, the composite z-score was -0.0946 in [1]; -0.342 in assay [2]; -0.313 in [3]; 0.692 in [5]; -0.0688 in assay [6]; 0.0867 in assay [7]. Also, the figures for the composite z-score in [8], in [9] and in assay [10] were 0.0711, 0.291 and 1.03, respectively. Further, the z-score in assay [4] is -1.54 (inactive).
Take `Cc1cc(C)c(C(O)C2C=CC3C(=O)NC(=O)C3N2Nc2ccc(Cl)cc2Cl)c(C)c1` (stereo not given): the composite z-score in [1] came to 0.651; in [2] it was 0.639; in assay [3] it was 1.2; in [5] it was 0.871; in assay [6], 0.753; in assay [7], 0.253. Besides, the composite z-score is 0.95 in assay [8], -0.0057 in assay [9] and 1.31 in [10]. Further, the z-score in assay [4] was 0.465 (inactive).
`C=CCC(OC(C)=O)[C@@H]1[C@@H](N(Cc2ccc(-c3ccccc3)cc2)C(=O)Cc2ccc(F)cc2)c2cc(OCCCO)ccc2N1C(=O)Cc1ccc(OC)cc1` (stereo not given in full): the composite z-score was -0.383 in assay [1]; -0.129 in assay [2]; 0.0545 in assay [3]; -0.0269 in [5]; 0.0082 in [6]; -0.244 in [7]. In addition, the composite z-score in [8] was 0.359; in assay [9], -0.139; in [10], 1.14. In addition, in [4], the z-score was -0.599 (inactive).
For the molecule `CC1=C[C@@]2(CO)C(=O)[C@]3(CO3)[C@@H]1[C@H]1[C@]2(C)C=C(CO)C(=O)[C@]12CO2`, the composite z-score is 0.451 in assay [1]; 0.0159 in [2]; -0.52 in assay [3]; 0.302 in [5]; 0.296 in assay [6]; 0.33 in assay [7]. Besides, the composite z-score worked out at 0.951 in assay [8], 0.241 in assay [9] and 0.421 in assay [10]. Besides, the z-score in [4] was -0.23 (inactive).
As to `CO[C@H]1O[C@H](CO)[C@@H](OC(=O)Nc2ccccc2-c2ccccc2)[C@H](OC(=O)Nc2ccc3c(c2)OCO3)[C@H]1OC(=O)Nc1ccc2c(c1)OCO2`, the composite z-score in assay [1] came to 1.38; in [2] it was 0.244; in [3], 0.485; in assay [5], 1.24; in assay [6] it was 1.32; in assay [7] it was 0.17. In addition, the composite z-score is 1.43 in assay [8], 0.298 in [9] and 0.752 in [10]. For the same molecule, the z-score in assay [4] was -1.2 (inactive).
As to `CN(C)CCCNC(=O)[C@@H]1c2ccccc2C(=O)N(Cc2ccccc2Cl)[C@H]1c1ccc(CO)cc1`, the composite z-score in assay [1] was -0.405; in assay [2], 0.0414; in [3] it was 0.366; in assay [5], -0.497; in assay [6], 0.333; in assay [7], -0.493. The composite z-score is -0.89 in [8], 0.0146 in assay [9] and 0.828 in assay [10]. In addition, in assay [4], the z-score is -0.738 (inactive).
For `CC(c1ccccc1)C(O)C1C=CC2C(=O)N(c3ccccc3)C(=O)C2N1Nc1ccc([N+](=O)[O-])cc1` (stereo not given), the composite z-score turned out to be 1.38 in [1]; 0.831 in assay [2]; 0.862 in [3]; 0.781 in [5]; 1.3 in assay [6]; 0.424 in assay [7]. Also, the results for the composite z-score in assay [8], in [9] and in assay [10] were 1.23, -0.405 and 0.854, respectively. Moreover, in assay [4], the z-score is -0.43 (inactive).
In the case of `COc1cc(CO)cc(I)c1O[C@H]1C=C(C(=O)NCCO)C[C@@H](NCc2ccc(F)cc2)[C@@H]1O`, the composite z-score in [1] is 0.935; in [2], -0.197; in assay [3], -0.162; in assay [5], 1.43; in assay [6], 0.191; in [7], -0.0831. Further, the figures for the composite z-score in assay [8], in [9] and in assay [10] were 0.991, 0.978 and -0.144, respectively. In addition, in assay [4], the z-score is -1.05 (inactive).

Source of the values: PubChem BioAssay.
